Assays:
[1] = target: Tyrosine-protein kinase Fyn (Homo sapiens) (UniProt P06241); conditions: at 1 µM
[2] = target: Tyrosine-protein kinase HCK (Homo sapiens) (UniProt P08631); conditions: at 0.1 µM
[3] = target: Tyrosine-protein kinase HCK (Homo sapiens) (UniProt P08631); conditions: at 1 µM
[4] = target: Insulin-like growth factor 1 receptor (Homo sapiens) (UniProt P08069); conditions: at 0.1 µM
[5] = target: Insulin-like growth factor 1 receptor (Homo sapiens) (UniProt P08069); conditions: at 1 µM
[6] = target: Insulin receptor (Homo sapiens) (UniProt P06213); conditions: at 0.1 µM
[7] = target: Insulin receptor (Homo sapiens) (UniProt P06213); conditions: at 1 µM
[8] = target: Insulin receptor-related protein (Homo sapiens) (UniProt P14616); conditions: at 0.1 µM
[9] = target: Insulin receptor-related protein (Homo sapiens) (UniProt P14616); conditions: at 1 µM
[10] = target: T1, Tyrosine-protein kinase ITK/TSK (Homo sapiens) (UniProt Q08881); conditions: at 0.1 µM
T1 sequence (whole entry): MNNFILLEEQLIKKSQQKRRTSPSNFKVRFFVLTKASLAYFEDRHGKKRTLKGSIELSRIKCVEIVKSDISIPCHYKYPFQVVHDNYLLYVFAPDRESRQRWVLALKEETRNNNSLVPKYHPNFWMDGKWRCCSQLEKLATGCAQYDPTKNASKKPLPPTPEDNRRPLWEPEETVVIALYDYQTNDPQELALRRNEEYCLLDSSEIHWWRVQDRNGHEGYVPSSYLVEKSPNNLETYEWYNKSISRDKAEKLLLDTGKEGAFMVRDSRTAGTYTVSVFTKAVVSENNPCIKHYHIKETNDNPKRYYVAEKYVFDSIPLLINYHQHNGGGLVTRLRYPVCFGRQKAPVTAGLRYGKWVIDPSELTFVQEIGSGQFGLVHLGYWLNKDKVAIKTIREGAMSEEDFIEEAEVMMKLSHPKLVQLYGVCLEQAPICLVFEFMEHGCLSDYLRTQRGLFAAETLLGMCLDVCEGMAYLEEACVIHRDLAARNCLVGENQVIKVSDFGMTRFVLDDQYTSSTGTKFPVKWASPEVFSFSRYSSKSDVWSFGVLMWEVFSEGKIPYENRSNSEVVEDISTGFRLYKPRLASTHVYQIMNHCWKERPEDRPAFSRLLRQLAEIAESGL

[11] = target: T1, Tyrosine-protein kinase ITK/TSK (Homo sapiens); conditions: at 1 µM
[12] = target: Tyrosine-protein kinase JAK1 (Homo sapiens) (UniProt P23458); conditions: at 0.1 µM
[13] = target: Tyrosine-protein kinase JAK1 (Homo sapiens) (UniProt P23458); conditions: at 1 µM
[14] = target: Tyrosine-protein kinase JAK2 (Homo sapiens) (UniProt O60674); conditions: at 0.1 µM
[15] = target: Tyrosine-protein kinase JAK2 (Homo sapiens) (UniProt O60674); conditions: at 1 µM
[16] = target: T2, Tyrosine-protein kinase JAK3 (Homo sapiens) (UniProt P52333); conditions: at 0.1 µM
T2 sequence (whole entry): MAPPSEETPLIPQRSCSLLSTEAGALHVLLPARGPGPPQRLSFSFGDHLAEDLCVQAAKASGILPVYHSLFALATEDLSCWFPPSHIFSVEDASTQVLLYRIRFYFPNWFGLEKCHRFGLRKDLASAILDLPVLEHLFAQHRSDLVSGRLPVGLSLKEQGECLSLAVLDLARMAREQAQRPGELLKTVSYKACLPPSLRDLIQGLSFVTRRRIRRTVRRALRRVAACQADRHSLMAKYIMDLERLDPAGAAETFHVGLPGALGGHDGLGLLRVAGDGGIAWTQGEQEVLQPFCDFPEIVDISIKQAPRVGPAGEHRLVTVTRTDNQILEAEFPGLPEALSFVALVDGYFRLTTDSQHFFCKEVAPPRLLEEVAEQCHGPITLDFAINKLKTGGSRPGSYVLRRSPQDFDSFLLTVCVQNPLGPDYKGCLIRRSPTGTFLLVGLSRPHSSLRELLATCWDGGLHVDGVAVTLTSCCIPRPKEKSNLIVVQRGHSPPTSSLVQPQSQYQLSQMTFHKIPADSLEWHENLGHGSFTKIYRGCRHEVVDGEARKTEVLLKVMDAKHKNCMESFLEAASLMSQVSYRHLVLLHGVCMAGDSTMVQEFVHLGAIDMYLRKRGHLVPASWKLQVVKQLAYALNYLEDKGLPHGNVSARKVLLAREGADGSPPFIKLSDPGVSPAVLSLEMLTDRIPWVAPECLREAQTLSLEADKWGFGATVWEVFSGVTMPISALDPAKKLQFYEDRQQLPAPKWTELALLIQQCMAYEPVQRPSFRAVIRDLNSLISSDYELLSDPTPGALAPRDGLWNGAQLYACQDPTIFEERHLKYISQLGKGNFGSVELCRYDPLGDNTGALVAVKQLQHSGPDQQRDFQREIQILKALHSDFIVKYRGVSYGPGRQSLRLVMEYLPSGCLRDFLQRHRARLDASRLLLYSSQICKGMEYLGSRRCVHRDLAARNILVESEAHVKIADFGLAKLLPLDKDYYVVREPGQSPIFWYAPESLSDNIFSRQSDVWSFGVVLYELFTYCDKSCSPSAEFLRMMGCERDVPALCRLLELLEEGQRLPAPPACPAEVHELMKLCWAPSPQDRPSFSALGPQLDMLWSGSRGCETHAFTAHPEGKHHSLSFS

[17] = target: T2, Tyrosine-protein kinase JAK3 (Homo sapiens); conditions: at 1 µM
[18] = target: Vascular endothelial growth factor receptor 2 (Homo sapiens) (UniProt P35968); conditions: at 0.1 µM
[19] = target: Vascular endothelial growth factor receptor 2 (Homo sapiens) (UniProt P35968); conditions: at 1 µM
[20] = target: Mast/stem cell growth factor receptor Kit (Homo sapiens) (UniProt P10721); conditions: at 0.1 µM;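 further: values are mean inhibition of KIT, from the GSK PKIS dataset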
Sequence of Mast/stem cell growth factor receptor Kit (Homo sapiens) (P10721 whole entry): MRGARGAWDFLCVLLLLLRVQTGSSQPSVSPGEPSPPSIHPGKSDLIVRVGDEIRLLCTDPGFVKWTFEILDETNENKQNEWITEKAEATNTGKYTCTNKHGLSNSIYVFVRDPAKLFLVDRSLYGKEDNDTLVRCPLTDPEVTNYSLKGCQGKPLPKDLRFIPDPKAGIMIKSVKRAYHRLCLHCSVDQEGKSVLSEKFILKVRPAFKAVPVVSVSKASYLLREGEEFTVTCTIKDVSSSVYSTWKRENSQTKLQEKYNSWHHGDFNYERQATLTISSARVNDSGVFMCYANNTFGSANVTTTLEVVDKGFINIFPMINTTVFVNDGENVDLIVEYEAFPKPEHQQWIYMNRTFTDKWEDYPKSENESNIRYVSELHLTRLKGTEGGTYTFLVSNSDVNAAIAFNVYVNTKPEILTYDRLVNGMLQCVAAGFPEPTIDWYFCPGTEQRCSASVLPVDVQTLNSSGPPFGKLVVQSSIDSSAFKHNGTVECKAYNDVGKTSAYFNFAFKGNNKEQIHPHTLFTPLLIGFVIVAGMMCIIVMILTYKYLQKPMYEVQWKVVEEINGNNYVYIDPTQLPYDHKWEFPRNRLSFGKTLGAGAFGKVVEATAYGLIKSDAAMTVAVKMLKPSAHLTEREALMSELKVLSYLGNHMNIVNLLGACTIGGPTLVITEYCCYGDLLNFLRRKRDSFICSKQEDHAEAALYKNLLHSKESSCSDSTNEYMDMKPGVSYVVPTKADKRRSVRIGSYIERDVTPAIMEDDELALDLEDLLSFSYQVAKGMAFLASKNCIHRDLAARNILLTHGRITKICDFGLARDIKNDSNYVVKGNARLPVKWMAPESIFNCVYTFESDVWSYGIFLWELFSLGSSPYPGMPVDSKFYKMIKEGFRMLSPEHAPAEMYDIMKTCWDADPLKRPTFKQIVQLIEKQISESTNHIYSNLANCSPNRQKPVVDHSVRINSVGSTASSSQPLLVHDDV

Sequence of Tyrosine-protein kinase HCK (Homo sapiens) (P08631 2-526 limits assumed): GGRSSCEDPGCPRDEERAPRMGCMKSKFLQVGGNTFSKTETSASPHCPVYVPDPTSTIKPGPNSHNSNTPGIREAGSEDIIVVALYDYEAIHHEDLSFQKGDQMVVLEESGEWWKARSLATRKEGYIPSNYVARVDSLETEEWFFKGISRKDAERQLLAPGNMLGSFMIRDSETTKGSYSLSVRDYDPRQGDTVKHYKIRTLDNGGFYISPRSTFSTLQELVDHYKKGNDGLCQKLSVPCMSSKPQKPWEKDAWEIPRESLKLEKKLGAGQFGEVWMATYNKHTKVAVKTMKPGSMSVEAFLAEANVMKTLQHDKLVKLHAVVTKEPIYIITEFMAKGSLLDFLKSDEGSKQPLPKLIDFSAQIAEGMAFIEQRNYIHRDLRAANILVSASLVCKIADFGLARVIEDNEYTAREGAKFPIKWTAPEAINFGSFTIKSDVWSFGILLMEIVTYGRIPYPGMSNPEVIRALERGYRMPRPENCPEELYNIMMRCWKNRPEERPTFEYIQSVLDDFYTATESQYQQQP
Sequence of Tyrosine-protein kinase Fyn (Homo sapiens) (P06241 2-537 limits assumed): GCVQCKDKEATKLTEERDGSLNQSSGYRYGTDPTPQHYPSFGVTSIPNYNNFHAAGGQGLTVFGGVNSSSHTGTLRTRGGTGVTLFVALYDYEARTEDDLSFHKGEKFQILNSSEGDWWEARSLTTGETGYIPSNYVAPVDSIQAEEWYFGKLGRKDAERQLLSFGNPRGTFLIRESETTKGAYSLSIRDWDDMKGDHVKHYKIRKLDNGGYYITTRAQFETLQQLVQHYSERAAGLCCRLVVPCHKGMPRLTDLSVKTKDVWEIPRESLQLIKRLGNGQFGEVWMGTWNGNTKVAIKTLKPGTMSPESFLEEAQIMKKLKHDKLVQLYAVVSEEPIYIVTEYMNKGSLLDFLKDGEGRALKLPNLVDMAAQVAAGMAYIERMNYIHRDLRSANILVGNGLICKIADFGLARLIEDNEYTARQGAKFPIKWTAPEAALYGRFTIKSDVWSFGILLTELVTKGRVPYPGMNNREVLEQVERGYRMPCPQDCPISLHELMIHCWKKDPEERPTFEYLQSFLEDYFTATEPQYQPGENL
Sequence of Insulin receptor-related protein (Homo sapiens) (P14616 27-742 limits assumed): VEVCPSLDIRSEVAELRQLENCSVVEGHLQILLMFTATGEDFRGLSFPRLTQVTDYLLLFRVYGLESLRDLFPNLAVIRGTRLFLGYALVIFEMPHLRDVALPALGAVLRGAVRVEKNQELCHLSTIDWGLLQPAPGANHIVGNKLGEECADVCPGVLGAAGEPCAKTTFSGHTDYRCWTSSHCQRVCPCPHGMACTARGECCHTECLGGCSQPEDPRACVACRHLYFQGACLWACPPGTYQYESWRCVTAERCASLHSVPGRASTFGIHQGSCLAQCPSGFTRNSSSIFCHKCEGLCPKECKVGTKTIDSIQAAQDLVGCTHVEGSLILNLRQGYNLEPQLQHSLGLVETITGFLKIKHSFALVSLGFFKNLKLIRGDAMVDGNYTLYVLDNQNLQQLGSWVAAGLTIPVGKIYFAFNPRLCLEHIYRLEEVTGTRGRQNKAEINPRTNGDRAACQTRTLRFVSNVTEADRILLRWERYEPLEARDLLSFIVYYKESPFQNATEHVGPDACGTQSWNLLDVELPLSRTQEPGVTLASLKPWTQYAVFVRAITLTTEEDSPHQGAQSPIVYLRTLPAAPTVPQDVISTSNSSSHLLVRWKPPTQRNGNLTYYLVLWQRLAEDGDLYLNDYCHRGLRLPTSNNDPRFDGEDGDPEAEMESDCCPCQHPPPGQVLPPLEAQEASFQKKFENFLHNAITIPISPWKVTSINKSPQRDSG
Sequence of Insulin receptor-related protein (Homo sapiens) (P14616 747-1297 limits assumed): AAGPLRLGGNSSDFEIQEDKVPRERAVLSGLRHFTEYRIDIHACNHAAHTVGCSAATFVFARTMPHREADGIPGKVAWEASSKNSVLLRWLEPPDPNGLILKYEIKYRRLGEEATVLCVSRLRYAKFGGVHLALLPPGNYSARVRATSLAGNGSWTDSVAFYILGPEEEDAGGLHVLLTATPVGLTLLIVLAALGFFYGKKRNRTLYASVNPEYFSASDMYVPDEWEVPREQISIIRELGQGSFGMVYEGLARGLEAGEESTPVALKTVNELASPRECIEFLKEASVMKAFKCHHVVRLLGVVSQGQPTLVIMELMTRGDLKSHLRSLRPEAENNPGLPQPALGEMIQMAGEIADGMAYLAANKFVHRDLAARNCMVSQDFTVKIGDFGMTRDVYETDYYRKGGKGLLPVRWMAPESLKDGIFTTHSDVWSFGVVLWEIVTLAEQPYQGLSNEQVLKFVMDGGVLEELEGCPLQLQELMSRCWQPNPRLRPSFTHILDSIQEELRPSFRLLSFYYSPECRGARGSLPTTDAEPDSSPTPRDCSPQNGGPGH
Sequence of Tyrosine-protein kinase JAK2 (Homo sapiens) (O60674 whole entry): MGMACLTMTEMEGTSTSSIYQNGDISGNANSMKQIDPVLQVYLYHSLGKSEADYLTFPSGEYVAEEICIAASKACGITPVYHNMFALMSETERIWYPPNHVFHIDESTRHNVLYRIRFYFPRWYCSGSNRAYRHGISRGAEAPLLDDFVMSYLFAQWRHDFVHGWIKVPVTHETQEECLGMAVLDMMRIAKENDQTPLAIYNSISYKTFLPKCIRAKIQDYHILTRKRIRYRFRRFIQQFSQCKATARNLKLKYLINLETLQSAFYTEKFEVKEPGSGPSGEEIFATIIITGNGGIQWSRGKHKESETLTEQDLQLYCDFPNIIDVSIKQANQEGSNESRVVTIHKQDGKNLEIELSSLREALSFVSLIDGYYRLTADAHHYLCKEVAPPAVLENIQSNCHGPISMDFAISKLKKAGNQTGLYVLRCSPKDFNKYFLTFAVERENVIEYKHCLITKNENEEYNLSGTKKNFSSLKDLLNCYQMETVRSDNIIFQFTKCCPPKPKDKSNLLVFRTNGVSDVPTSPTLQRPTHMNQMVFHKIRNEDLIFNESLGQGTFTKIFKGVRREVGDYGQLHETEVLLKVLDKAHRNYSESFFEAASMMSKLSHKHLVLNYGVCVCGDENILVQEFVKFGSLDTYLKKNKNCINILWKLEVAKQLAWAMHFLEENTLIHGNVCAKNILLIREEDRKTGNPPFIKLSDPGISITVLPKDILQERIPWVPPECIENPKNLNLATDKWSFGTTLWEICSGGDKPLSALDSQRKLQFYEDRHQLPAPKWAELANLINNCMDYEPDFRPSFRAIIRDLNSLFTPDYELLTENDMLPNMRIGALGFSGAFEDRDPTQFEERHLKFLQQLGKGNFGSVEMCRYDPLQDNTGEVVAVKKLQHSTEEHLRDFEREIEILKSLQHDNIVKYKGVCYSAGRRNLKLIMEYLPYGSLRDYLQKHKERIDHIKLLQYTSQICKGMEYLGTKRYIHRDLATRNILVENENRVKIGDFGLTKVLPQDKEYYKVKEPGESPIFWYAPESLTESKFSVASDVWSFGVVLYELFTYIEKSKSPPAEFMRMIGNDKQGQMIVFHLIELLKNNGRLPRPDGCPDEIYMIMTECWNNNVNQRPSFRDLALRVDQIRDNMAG

Row | SMILES | inhibition [1] [%] | inhibition [2] [%] | inhibition [3] [%] | inhibition [4] [%] | inhibition [5] [%] | inhibition [6] [%] | inhibition [7] [%] | inhibition [8] [%] | inhibition [9] [%] | inhibition [10] [%] | inhibition [11] [%] | inhibition [12] [%] | inhibition [13] [%] | inhibition [14] [%] | inhibition [15] [%] | inhibition [16] [%] | inhibition [17] [%] | inhibition [18] [%] | inhibition [19] [%] | inhibition [20] [%]
1 | CCn1c(-c2nonc2N)nc2cncc(C(=O)N3CC[C@H](N)C3)c21 | 2.85 | 6.43 | 9.69 | 4.59 | 6 | 4.27 | 6.06 | 0.81 | 1.96 | 0.55 | 1.18 | -1.1 | 22.4 | 0.61 | 1.25 | -0.95 | -0.29 | 7.05 | 15.8 | 5.39
2 | N#Cc1c(NC(=O)c2cccc3ccccc23)sc2c1CCCC2 | 4.04 | 4.79 | 6.4 | 1.59 | 2.51 | 5.97 | 6.62 | 0.81 | 1.11 | 1.77 | 1.28 | 3.98 | 3.68 | 1.62 | 1.85 | -0.84 | 1.51 | 6.33 | 9.83 | 2.71
3 | COc1cc2ncn(-c3cc(O[C@@H](C)c4ccccc4Cl)c(C(N)=O)s3)c2cc1OC | 27.5 | 10.8 | 43.3 | -0.08 | 2.3 | 1.26 | 3.04 | 3.27 | 3.99 | 0.13 | 3.19 | 0.34 | 3.27 | 2.38 | 1.08 | -3.05 | 1.97 | 18 | 67.7 | 4.65
4 | COc1ccc(-c2coc3ncnc(N)c23)cc1 | 2.02 | 5.63 | 8.51 | 1.64 | 2.38 | 5.22 | 6.33 | 1.82 | 1.27 | 1.41 | 1.48 | 0.98 | 2.67 | 1.71 | 2.08 | -1.56 | 2.35 | 6.15 | 9 | 5.17
5 | O=C1NC(=O)C(c2ccccc2Cl)=C1Nc1cccc(O)c1 | 2.43 | 3.62 | 5.29 | 3.77 | 2.85 | 0.88 | 4.12 | 7.16 | 2.14 | 1.12 | 2.08 | 3.43 | 0.51 | 2.97 | 4.56 | 0.39 | 21.8 | 4.45 | 6.91 | 0.48
6 | COc1ccc(-c2nn3ncccc3c2-c2ccnc(Nc3ccc(Cl)c(C(F)(F)F)c3)n2)cc1 | 6.37 | 1.57 | 4.58 | 0.1 | -0.08 | 3.14 | 2.37 | -1.6 | 1.11 | 0.94 | 0.32 | 1.77 | 10.6 | -0.46 | -0.98 | -0.77 | -0.67 | 1.69 | 4.52 | 1.4
7 | Nc1nc(-c2ccccn2)c(-c2ccc3ncccc3n2)s1 | -0.24 | 2.25 | 6.89 | 3.05 | 3.2 | 2.46 | 1.2 | 2.58 | 2.92 | 1.05 | 2.48 | 0.52 | 4.22 | -0.07 | 2 | -1.07 | -0.57 | 3.52 | 8.02 | 3.79
8 | COC(=O)Nc1nc2cc(Oc3cccc(NC(=O)Nc4cc(C(F)(F)F)ccc4F)c3)ccc2[nH]1 | 7.79 | 1.11 | 7.7 | -1.77 | -0.89 | 2.67 | 2.78 | -1.56 | -0.86 | 0.34 | 0.67 | 0.78 | 4.36 | -0.5 | -0.07 | 1.1 | 2.02 | 19.1 | 63.5 | 4.16
9 | O=C1NC(=O)C(c2ccc(Cl)cc2)=C1Nc1ccc(Cl)c(C(=O)O)c1 | 0.57 | 0.67 | 3.62 | 0.06 | -0.55 | 2.24 | 2.54 | -0.43 | -1.7 | -0.06 | 0.04 | -3.25 | -7.51 | -0.25 | -0.22 | 0.01 | 2.64 | 4.84 | 9.16 | -0.92
10 | COc1ccccc1Nc1ncc(-c2ccccc2)o1 | 8.38 | 9.81 | 13.3 | -0.7 | 1.64 | 1.17 | 3.48 | 3.09 | 3.73 | 0.73 | 3.07 | 4.14 | 5.2 | 0.56 | -0.51 | -3.6 | -1.96 | 10.6 | 19.2 | 78.2
11 | O=C1Nc2ccc(C(=O)c3ccco3)cc2C1=Cc1cc(Cl)c(O)c(Cl)c1 | 20.7 | 5.82 | 17.4 | 4.15 | 4.7 | 5.71 | 3.98 | 1.08 | 2.14 | 1.31 | 3.21 | 5.2 | 7.05 | 2.07 | 6 | 12.7 | 66.9 | 6.41 | 18.7 | 16.6
12 | CN1CCC(C(=O)Nc2n[nH]c3nnc(-c4ccccc4)cc23)CC1 | 3.89 | 3.42 | 7.61 | 3.98 | 4.17 | 7.76 | 4.86 | 1.63 | 2.13 | 1.35 | 2.38 | 4.13 | 17.6 | 1.08 | 1.05 | -1.09 | -0.3 | 2.34 | 10.6 | 4.36
13 | CS(=O)(=O)CCNCc1ccc(-c2ccc3ncnc(Nc4ccc(OCc5cccc(F)c5)c(C(F)(F)F)c4)c3c2)o1 | 2.37 | 5.21 | 4.98 | 0.07 | 1.69 | 5.7 | 6.44 | 3.1 | 2.55 | 1.12 | 0.72 | 3.98 | 13.3 | 0.47 | 1.17 | -0.58 | -0.15 | 3.99 | 3.93 | 3.96

Source: ChEMBL document CHEMBL1961873, “Compounds: GSK PKIS; Assays: Nanosyn kinase panel” (2012)
